This is an account of results in the supplement of paper PMC13380429.

SMILES strings stand for the structures.

The test system of this experiment is Vero E6 infected with SARS-CoV-2. Kind of experiment: inhibition of SARS-CoV-2 cytopathic effect; higher = more antiviral protection, active = above 15. The note with it: 48 h. Background: Protection from cytopathic effect is a common read-out in antiviral testing.

Consider `N=C(NCCCCCCNC(=N)NC(=N)Nc1ccc(Cl)cc1)NC(=N)Nc1ccc(Cl)cc1` [chlorhexidine], for which the “inhibition of SARS-CoV-2 cytopathic effect” value (shortened to “inhibition”) reads like this: (1 nM) 3.47% (inactive); (8.33 nM) 4.11% (inactive); (100 nM) 4.83% (inactive); (833.33 nM) 2.74% (inactive); (10000 nM) -3.2% (inactive).
Taken in the same sequence, the figures for `O=C1CC[C@@](c2ccccc2)(C2CCN(Cc3ccc(I)cc3)CC2)C(=O)N1` [iododexetimide] were 1.14% (inactive), -0.02% (inactive), -0.5% (inactive), -1.35% (inactive) and -6.84% (inactive).
Turning to `CN1[C@@H]2CC[C@H]1C[C@@H](OC(=O)C(CO)c1ccccc1)C2` (stereo not given in full), the “inhibition” value is -2.22% (inactive) (1 nM); -2.93% (inactive) (8.33 nM); 1.96% (inactive) (100 nM); 0.7% (inactive) (833.33 nM); 0.64% (inactive) (10000 nM).
In the case of `Nc1nc(N)nc(-c2cc(Cl)ccc2Cl)n1` [irsogladine], the “inhibition” value (1 nM) was 2.68% (inactive); the “inhibition” value (8.33 nM) was 1.38% (inactive); the “inhibition” value (100 nM) is 0.04% (inactive); the “inhibition” value (833.33 nM) is 1.79% (inactive); the “inhibition” value (10000 nM) was -0.24% (inactive).
Taken in the same sequence, the figures for `CCN1CCCC1CNC(=O)c1cc(S(N)(=O)=O)ccc1OC` (stereo not given) [sulpiride] were 0.06% (inactive), -1.14% (inactive), 0.7% (inactive), 1.07% (inactive) and 0.685% (inactive).
Taken in the same sequence, the figures for `Cc1c(N)nc([C@H](CC(N)=O)NC[C@H](N)C(N)=O)nc1C(=O)N[C@H](C(=O)N[C@H](C)[C@@H](O)[C@H](C)C(=O)N[C@H](C(=O)NCCc1nc(-c2nc(C(=O)NCCCNCCCCN)cs2)cs1)[C@@H](C)O)[C@@H](O[C@@H]1O[C@@H](CO)[C@@H](O)[C@H](O)[C@@H]1O[C@@H]1O[C@H](CO)[C@@H](O)[C@H](OC(N)=O)[C@@H]1O)c1cnc[nH]1` [bleomycetin] were 5.02% (inactive), -0.49% (inactive), -7.1% (inactive), -8.93% (inactive) and -22.7% (inactive).
In the case of `CC(C(=O)O)c1ccc2c(c1)[nH]c1ccc(Cl)cc12` (stereo not given) [carprofen], the “inhibition” value is 4.44% (inactive) (1 nM); 2.85% (inactive) (8.33 nM); -6.45% (inactive) (100 nM); 4.46% (inactive) (833.33 nM); 3.76% (inactive) (10000 nM).
Taken in the same sequence, the figures for `COc1cc2nccc(Oc3ccc(NC(=O)Nc4ccc(F)cc4F)c(F)c3)c2cc1OC` were -0.54% (inactive), 1.76% (inactive), 4.46% (inactive), 4.37% (inactive) and 5.75% (inactive).
Taken in the same sequence, the figures for `CC(C)c1nc(CN(C)C(=O)N[C@H](C(=O)N[C@@H](Cc2ccccc2)C[C@H](O)[C@H](Cc2ccccc2)NC(=O)OCc2cncs2)C(C)C)cs1` [ritonavir] were 0.04% (inactive), 0.25% (inactive), -0.08% (inactive), 3.37% (inactive) and 0.85% (inactive).
Taken in the same sequence, the figures for `O=C(Nc1ccccc1-c1cn2c(CN3CCNCC3)csc2n1)c1cnc2ccccc2n1` were 0.17% (inactive), 1.58% (inactive), -0.07% (inactive), -3.31% (inactive) and -26.2% (inactive).
In the case of `CC[C@@H](CO)NC(=O)[C@@H]1C=C2c3cccc4c3c(cn4C)C[C@H]2N(C)C1` [methysergide], the “inhibition” value was -0.52% (inactive) (1 nM); 0.46% (inactive) (8.33 nM); 0.82% (inactive) (100 nM); 1.51% (inactive) (833.33 nM); 0.92% (inactive) (10000 nM).
For `COC(=O)c1c(C)[nH]c(C)c1C(=O)c1ccccc1Cc1ccccc1` the same measures were 1.06% (inactive), -1.02% (inactive), 0.4% (inactive), -3.62% (inactive) and -3.09% (inactive).
Taken in the same sequence, the figures for `COc1ccc2c(c1)[C@]13CCCC[C@@H]1[C@H](C2)N(C)CC3` [dextromethorphan] were 0.17% (inactive), -0.37% (inactive), 0.6% (inactive), 0.81% (inactive) and -0.1% (inactive).
Turning to `O=C1C=C2C=C[C@@H]3C[C@@]2(O1)[C@H]1CCCCN31` [securinine], the “inhibition” value is 0.7% (inactive) (1 nM); 3.64% (inactive) (8.33 nM); 2.11% (inactive) (100 nM); 7.21% (inactive) (833.33 nM); 18.4% (active) (10000 nM).
Taken in the same sequence, the figures for `CCCN(CCC)C(=O)Cc1c(-c2ccc(Cl)cc2)nc2ccc(Cl)cn12` [alpidem] were -5.3% (inactive), -6.64% (inactive), -7.76% (inactive), -6.87% (inactive) and -3.74% (inactive).
Taken in the same sequence, the figures for `O=C1NCC2(CCN(CCc3ccccc3)CC2)O1` [fenspiride] were -2.77% (inactive), -1.55% (inactive), 2.18% (inactive), 0.71% (inactive) and 0.43% (inactive).
For `CC(C)NCCN(C(C)C)S(=O)(=O)c1ccc(Cl)cc1Cl` the same measures were 1.45% (inactive), -1.25% (inactive), 0.74% (inactive), -2.09% (inactive) and -5.49% (inactive).
